{
  "source": "PubChem BioAssay AID1851",
  "about": "(National Center for Advancing Translational Sciences (NCATS), 2009)",
  "note": "Among all 16,000 compounds or so, about 2,600 (16%) were called active. About 20% were inconclusive and are not listed. The list is a sample of the results. Unmarked numbers belong to inactive results. Calls follow the shape of the dose curve; as a rule, active = well fitted curve in the direction sought with a large enough effect; inconclusive = small, poorly fitted or top-dose-only effect, or effect the other way; inactive = no such curve, though single readings can be large or run the other way. % is scaled to controls: 0 for no effect and ±100 for the full control effect.",
  "data": [
    {"molecular_target": "Cytochrome P450 2D6 (Homo sapiens) (UniProt P10635)", "sequence (P10635 whole entry, looked up)": "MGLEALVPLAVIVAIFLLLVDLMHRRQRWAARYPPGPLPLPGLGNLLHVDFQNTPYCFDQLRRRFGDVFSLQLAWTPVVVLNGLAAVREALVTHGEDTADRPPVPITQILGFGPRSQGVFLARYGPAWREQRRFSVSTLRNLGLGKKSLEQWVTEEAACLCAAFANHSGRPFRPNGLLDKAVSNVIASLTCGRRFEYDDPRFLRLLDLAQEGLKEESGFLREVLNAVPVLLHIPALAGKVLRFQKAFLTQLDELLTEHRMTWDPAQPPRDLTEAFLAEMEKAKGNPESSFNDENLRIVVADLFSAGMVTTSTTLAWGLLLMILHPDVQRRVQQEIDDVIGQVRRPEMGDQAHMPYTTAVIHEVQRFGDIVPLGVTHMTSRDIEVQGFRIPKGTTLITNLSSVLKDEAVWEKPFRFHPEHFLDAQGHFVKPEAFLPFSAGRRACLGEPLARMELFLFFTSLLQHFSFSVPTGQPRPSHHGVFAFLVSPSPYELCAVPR", "experiment": "Cytochrome panel assay with activity outcomes", "conditions": "recombinant CYP, pro-luciferin dealkylation, luminescence, p450-cyp2d6; series mostly up to 57.1 µM; activity, negative = inhibition: at the top concentration", "values": [
      {"smiles": "N[C@H](CCC(=O)NCC(=O)O)C(=O)O", "activity, negative = inhibition": "6.41%"},
      {"smiles": "CCOc1ccc(NC(=O)CN2CCN(S(=O)(=O)c3ccc(Cl)cc3)CC2)cc1", "activity, negative = inhibition": "-13%"},
      {"smiles": "CC(C)C(O)(C#CCN1CCCC1)c1ccccc1", "note": "(centres undefined)", "AC50": "14.1 µM (active)"},
      {"smiles": "CC(=O)c1cc(C#N)c(Oc2ccc(F)cc2)nc1C", "activity, negative = inhibition": "8.22%"},
      {"smiles": "COc1ccc(-c2cc(C(F)(F)F)nc(NCc3cccnc3)n2)cc1", "AC50": "31.6 µM (active)"},
      {"smiles": "COCCCn1nnnc1SCC(=O)N1CCCC1", "activity, negative = inhibition": "12.7%"},
      {"smiles": "COc1ccc(C2/C(=C(/O)c3ccc4c(c3)CC(C)O4)C(=O)C(=O)N2CCN2CCOCC2)cc1", "note": "(centres undefined)", "activity, negative = inhibition": "17.8%"},
      {"smiles": "CCOC(=O)c1ccccc1OCc1cc(/C=N/n2cnnc2)ccc1OC", "activity, negative = inhibition": "-11.9%"},
      {"smiles": "O=C(c1ccncc1)N1CCC2(CCCN(Cc3ccncc3)C2)CC1", "AC50": "6.31 µM (active)"},
      {"smiles": "COC(=O)CNC(=O)CCCCC(=O)NCC(=O)OC", "activity, negative = inhibition": "-4.75%"},
      {"smiles": "C=CCc1ccccc1OC[C@H](O)CNC(C)C", "AC50": "6.31 µM (active)"},
      {"smiles": "C=CC[C@H](N)C(=O)O", "activity, negative = inhibition": "1.56%"},
      {"smiles": "COc1ccc(S(=O)(=O)N2CCCN(CC(=O)Nc3ccc(OC)c(Cl)c3)CC2)cc1", "AC50": "11.2 µM (active)"},
      {"smiles": "COCCN(C(=O)Nc1ccc(OC)cc1OC)C1CCN(C(C)=O)CC1", "activity, negative = inhibition": "-19.1%"},
      {"smiles": "Cc1nn(CCc2n[nH]c(=S)n2-c2ccc(F)c(Cl)c2)c(C)c1[N+](=O)[O-]", "activity, negative = inhibition": "-1.51%"},
      {"smiles": "CC(C)CO/N=C1/C[C@@H](O)[C@@H](O)[C@@H]2[C@@H]3C(=O)N(C[C@@H]4CCCO4)C(=O)[C@H]3CC[C@H]12", "activity, negative = inhibition": "-1.45% [at 11.4 µM]"},
      {"smiles": "CC(/C=N/NC(=O)c1cccc([N+](=O)[O-])c1)=C\\c1ccccc1", "activity, negative = inhibition": "-0.219%"},
      {"smiles": "Cc1ccccc1/C=N\\NC(=O)c1csnn1", "activity, negative = inhibition": "-10.8%"},
      {"smiles": "CCOC(=O)N/N=C1/C[C@@H](O)[C@@H](O)[C@@H]2[C@@H]3C(=O)N(CC)C(=O)[C@H]3CC[C@H]12", "activity, negative = inhibition": "-3.76% [at 11.4 µM]"},
      {"smiles": "COc1ccc(C(=O)O/N=C/c2ccc(S(=O)c3ccc(Cl)cc3)nc2)cc1", "note": "(centres undefined)", "activity, negative = inhibition": "4.34%"},
      {"smiles": "COc1cccc(-c2csc(N3CCN(C(=S)Nc4ccccc4)CC3)n2)c1", "activity, negative = inhibition": "-11.1%"},
      {"smiles": "CCOc1ccc(NC(=O)C(=O)NCC2CCCN2CC)cc1", "note": "(centres undefined)", "activity, negative = inhibition": "-7.58%"},
      {"smiles": "c1ccc(CNc2nc(-c3ccc4c(c3)OCO4)nc3ccccc23)cc1", "AC50": "12.6 µM (active)"},
      {"smiles": "CC1CCCC(NC(=O)C2CCN(S(=O)(=O)N3CCC4(CC3)OCCO4)CC2)C1C", "note": "(centres undefined)", "activity, negative = inhibition": "-11.3%"},
      {"smiles": "Cc1ccc(NC(=O)C2CC(=O)n3c(nc4ccccc43)N2)cc1", "note": "(centres undefined)", "activity, negative = inhibition": "22.5%"},
      {"smiles": "COc1ccc2c(C)cc(N3CCOCC3)nc2c1", "activity, negative = inhibition": "-26.1%"},
      {"smiles": "COc1ccc(/C=N/NC(=O)c2cccc([N+](=O)[O-])c2)cc1OS(=O)(=O)c1ccc(C)cc1", "activity, negative = inhibition": "-3.23%"},
      {"smiles": "COc1ncnc(NS(=O)(=O)c2ccc(N)cc2)c1OC", "activity, negative = inhibition": "-2.5% [at 25.6 µM]"},
      {"smiles": "c1ccc(Nc2ncnc3ccc(-c4ccc5c(c4)OCO5)cc23)cc1", "AC50": "0.126 µM (active)"},
      {"smiles": "O=C(NC(N1CCCC1)C(Cl)(Cl)Cl)c1ccccc1", "note": "(centres undefined)", "activity, negative = inhibition": "-26.8%"},
      {"smiles": "O=C(CN(c1ccccc1)S(=O)(=O)c1ccccc1)NCCSCc1ccco1", "AC50": "15.8 µM (active)"},
      {"smiles": "COCCCNC(=O)C1C2C=CC3(CN(Cc4ccc(C)cc4)C(=O)C13)O2", "note": "(centres undefined)", "activity, negative = inhibition": "5.74%"},
      {"smiles": "C[N+]1(CCC[N+]2(C)C[C@H]3[C@H](C2)[C@H]2C=C[C@@H]3CC2)CCOCC1", "note": "(some centres undefined)", "activity, negative = inhibition": "-2.37% [at 11.4 µM]"},
      {"smiles": "Cc1cc([N+](=O)[O-])nn1Cc1ccccc1F", "activity, negative = inhibition": "-8.89%"},
      {"smiles": "CCOC(=O)C1=C(C)NC(=O)NC1c1ccoc1", "note": "(centres undefined)", "activity, negative = inhibition": "12%"},
      {"smiles": "OCCCSCCO", "activity, negative = inhibition": "-3.94% [at 11.4 µM]"},
      {"smiles": "CC(C)(Oc1ccc(Cl)cc1)C(=O)Nc1ccncc1", "AC50": "0.0316 µM (active)"},
      {"smiles": "Cc1ccccc1NC(=O)CSc1nnc(-c2ccccc2)n1-c1ccccc1", "AC50": "1.78 µM (active)"},
      {"smiles": "CCc1nnc(NC(=O)CSc2nc(C3CCCCC3)nc3ccccc23)s1", "activity, negative = inhibition": "-17%"},
      {"smiles": "Cc1cc(NC(=O)Nc2ccc(F)cc2)no1", "activity, negative = inhibition": "-4.04%"},
      {"smiles": "Clc1ncccc1-c1nc2ccccc2n1Cc1ccccc1", "activity, negative = inhibition": "-16.7%"},
      {"smiles": "Cc1ccccc1C(C(=O)NCc1ccccc1)N(Cc1ccco1)C(=O)c1ccccn1", "note": "(centres undefined)", "activity, negative = inhibition": "-16.9%"},
      {"smiles": "Cc1cc(C)c(S(=O)(=O)N2CCCCC2)c(C)c1N(C)S(=O)(=O)c1ccccc1", "activity, negative = inhibition": "-13.5%"},
      {"smiles": "CC1(C)S[C@@H]2[C@H](NC(=O)[C@@H](NC(=O)N3CCNC3=O)c3ccccc3)C(=O)N2[C@H]1C(=O)O", "activity, negative = inhibition": "-1.37% [at 25.6 µM]"},
      {"smiles": "O=c1[nH][nH]c(C(F)(F)F)c1C=Nc1ccccc1Cl", "activity, negative = inhibition": "3.6%"},
      {"smiles": "C[n+]1cn(CC(O)COCc2ccccc2)c2ccccc21", "note": "(centres undefined)", "AC50": "1.12 µM (active)"},
      {"smiles": "CC(C)(C)NC(=O)Cn1cnc([N+](=O)[O-])n1", "activity, negative = inhibition": "-7.65%"},
      {"smiles": "C=CCNC(=O)CC(=O)N/N=C/c1cccc(Br)c1", "activity, negative = inhibition": "-2.86%"},
      {"smiles": "COc1ccccc1Nc1nc(-c2sc(NC(=O)c3ccccc3)nc2C)cs1", "activity, negative = inhibition": "-0.255%"},
      {"smiles": "COC(=O)[C@H](C)NC(=O)C/C=C\\[C@@H](C)[C@H]1C=C[C@H](O)[C@@H](CO)O1", "activity, negative = inhibition": "3.59% [at 11.4 µM]"},
      {"smiles": "COc1nc(Cl)nc(Cl)c1Cl", "note": "(tested in a mixture with another compound)", "activity, negative = inhibition": "10.4% [at 11.4 µM]"},
      {"smiles": "CC(C)(C)S(=O)(=O)c1cnc2c(-c3ccc(F)cc3)cnn2c1N", "activity, negative = inhibition": "-6.59%"},
      {"smiles": "Cc1nn(C)c(Cl)c1S(=O)(=O)N[C@@H](c1ccccc1)[C@]1(C)C[C@H]1[C@@H](C)C(=O)Nc1ccc2ccccc2c1", "activity, negative = inhibition": "6.42%"},
      {"smiles": "CC1CCCC(NC(=O)CCn2c(=O)oc3ccccc32)C1C", "note": "(centres undefined)", "activity, negative = inhibition": "-7.45%"},
      {"smiles": "O=C(O)/C=C\\C(=O)Nc1ccc2c(c1)C(=O)c1cc(F)ccc1-2", "activity, negative = inhibition": "-18.3% [at 11.4 µM]"},
      {"smiles": "Cc1nc2ccc3nc(NC(=O)c4ccc(S(=O)(=O)N5CCOCC5)cc4)sc3c2s1", "activity, negative = inhibition": "5.64%"},
      {"smiles": "CC(=O)[C@H](C(=N)C#N)C(=O)Nc1ccccc1", "activity, negative = inhibition": "5.49% [at 11.4 µM]"},
      {"smiles": "Cc1cc2ccccn2c1C(=O)c1ccc(Cl)cc1", "AC50": "17.8 µM (active)"},
      {"smiles": "CCOc1ccc(NC(=O)CSc2nc(C)c3c(c2C#N)CCCC3)cc1", "activity, negative = inhibition": "-8%"},
      {"smiles": "Cc1sc(NC(=O)c2ccco2)c(C(c2ccncc2)N2CCOCC2)c1C", "note": "(centres undefined)", "activity, negative = inhibition": "-27%"},
      {"smiles": "Nc1nc(-c2cc(-c3cccc4ccccc34)nc(N)n2)cc(-c2cccc3ccccc23)n1", "activity, negative = inhibition": "-0.19% [at 11.4 µM]"},
      {"smiles": "CCOCC(=O)Nc1cc(C(=O)Nc2ccccc2)ccc1Cl", "activity, negative = inhibition": "-22.9%"},
      {"smiles": "COc1ccc(O[C@H]2C=C[C@@H](c3ccccc3)O[C@H]2CO/N=C2/c3cc(OC)ccc3O[C@@H](c3cccc(OC)c3)[C@H]2O)cc1", "activity, negative = inhibition": "-21.5% [at 11.4 µM]"},
      {"smiles": "Cc1csc(NC(=O)CCNS(=O)(=O)c2ccc3c(c2)c(=O)n(C)c(=O)n3C)n1", "activity, negative = inhibition": "-6.75%"}
    ]}
  ]
}
